PubChem BioAssay AID2391 (Southern Research Specialized Biocontainment Screening …, 2010)
In all, about 310,000 compounds went through this assay and about 410 (0.13%) were called active. Roughly 2% stayed inconclusive and do not appear here. How the calls were made is not given here. Only a sample is shown. Measured potencies and affinities stand elsewhere.

Experiment: inhibition of RSV-induced cytopathic effect – HEp-2 cells, primary 10 µM value included (AID 2391)
Conditions: at 10 µM, stronger effect = higher value

CPE inhibition, inactive:
CC(=O)NCCNC(=O)c1ccc(Cn2c(=O)[nH]c3ccsc3c2=O)cc1 0.58%, O=S(=O)(Nc1ccc(-c2ccc(N3CCOCC3)nn2)cc1)c1cc(Cl)ccc1Cl 1.29%, Cc1ccc([N+](=O)[O-])cc1S(=O)(=O)Nc1cccc(-c2ccc(N3CCOCC3)nn2)c1 30.8%, O=[N+]([O-])c1ccc(Cl)c(S(=O)(=O)Nc2ccc(-c3ccc(N4CCOCC4)nn3)cc2)c1 0.86%, O=[N+]([O-])c1ccc(Cl)c(S(=O)(=O)Nc2cccc(-c3ccc(N4CCCC4)nn3)c2)c1 55%, COc1ccccc1OCCn1ccnc1 0.82%, O=C(CC1C(=O)NCCN1Cc1cccc(Oc2ccccc2)c1)NCCn1cccn1 (stereo not drawn) 1.61%, CCn1ncc(CNC(=O)C2(C)CC2(Cl)Cl)c1C (stereo not drawn) 2.51%, O=C(O)/C=C/C(=O)NCCC(c1ccccc1)c1ccccc1 -0.16%, O=C(Nc1ccccc1)Nc1ccc(NC(=O)c2ccccc2O)cc1 1.31%, O=C(Nc1cccnc1)c1ccc(Cl)c(S(=O)(=O)N2CCCCC2)c1 10.1%, COc1cc(/C=C/c2cc(C(=O)O)c3ccccc3n2)cc(OC)c1O -0.63%, CCOc1cc(/C=C/c2cc(C(=O)O)c3ccccc3n2)ccc1OC 4.82%, COc1ccc(C2NC(=O)NC(C)=C2C(C)=O)cc1 (stereo not drawn) 2.63%, Cc1cc(Nc2ccc(Cl)cc2)nc(-c2ccccc2O)n1 14.1%, Cc1cc(Nc2ccccc2)nc(-c2ccccc2O)n1 21.2%, C[C@H]1CCC(=O)N(CCSc2ccc(Br)cc2)CC1 0.08%, CC(C)(C)c1n[nH]c2c1CCCC2 3.59%, COc1ccc2c(c1)-c1nc(NC(=O)c3ccco3)sc1CC2 45.2%, COc1ccc2c(c1)Cc1sc(NC(=O)c3cccs3)nc1-2 7.1%, Cc1nnc(SCC(=O)N2CCc3ccccc3C2)n1-c1ccccc1 2.35%, Cc1cc(C)c(NC(=O)CSc2nc3ccccc3c(=O)n2CCCN2CCOCC2)c(C)c1 -0.42%, COc1ccc(CNC(=O)C(C)Sc2nc3ccccc3c(=O)n2CCCN2CCOCC2)cc1 (stereo not drawn) -1.12%, C/C(N)=C(/C#N)C(=O)COC(=O)C(NS(=O)(=O)c1ccc(Cl)cc1)C(C)O (stereo not drawn) 0.82%, Cc1cc(C(=O)N2CCCC(N3CCN(c4cccc(Cl)c4)CC3)C2)nn1C (stereo not drawn) -0.33%, Cc1ccc(OCCCn2ccnc2)cc1C 0.08%, COc1cc(N)c(Cl)cc1C(=O)OCC(=O)Nc1cccnc1Cl 0.52%, COc1cc2c(cc1OC)[C@H](C)N(C(=O)CSc1nc(O)c(C(C)C)c(=O)[nH]1)CC2 0.69%, O=C(/C=C/c1ccc(OCCCF)cc1)N1CCOCC1 2.87%, O=C(/C=C/c1c(F)cccc1Cl)N1CCOCC1 0.12%, Cc1cc(C)n(-c2ccc(C(=O)OCC(=O)NCc3ccc(F)cc3)cc2)n1 0.92%, Cc1nc(-c2noc(-c3cccc(Cl)c3)n2)c(C(F)(F)F)o1 1.74%, CC(Nc1ccc2c(c1)OCCO2)C(=O)N1CCc2ccccc21 (stereo not drawn) 3.03%, CC(C(=O)N1CCc2ccccc21)n1cccc1 (stereo not drawn) 1.93%, CCOc1ccc(Br)cc1S(=O)(=O)Nc1ccc(C(=O)OCC(=O)Nc2ccc(C#N)cc2)cc1 2.94%, O=C(NC1CCN(S(=O)(=O)c2cccc(Cl)c2)CC1)C1CCCCC1 1.22%, CCOc1ccc(S(=O)(=O)NCCC(=O)Nc2nnc(C)s2)cc1 1.74%, CCCOc1ccc(N2C(=O)CC(N(Cc3ccccc3)N=O)C2=O)cc1 (stereo not drawn) -0.02%, CCCOc1ccc(N2C(=O)CC(N(CCc3ccc(OC)cc3)C(=O)c3ccccc3)C2=O)cc1 (stereo not drawn) 3.8%, N#C/C(=C\c1ccccc1O)C(=O)Nc1ccccn1 9.95%, Cc1cc([N+](=O)[O-])cc(C)c1OCC(=O)N/N=C/c1ccc(OC(=O)c2ccccc2)cc1 10.1%, COc1cc(/C=N/NC(=O)COc2c(C)cc([N+](=O)[O-])cc2C)ccc1OC(=O)c1ccccc1Br 5.39%, Cc1sc2c(c1C)c(=O)n(-c1ccc(Cl)cc1)c(=O)n2Cc1cc(=O)n2ccccc2n1 8.46%, Cc1ccc(-n2c(=O)c3c(C)c(C)sc3n(Cc3cc(=O)n4ccccc4n3)c2=O)cc1C 11.6%, CCOc1ccc(-n2c(=O)c3sccc3n(Cc3ccc(C)cc3)c2=O)cc1 2.63%, O=c1c2sccc2nc(SCc2cc(=O)n3ccccc3n2)n1Cc1ccccn1 0.36%, COc1cc(-n2c(=O)c3ccccc3n(Cc3cc(=O)n4ccccc4n3)c2=O)cc(OC)c1OC 2%, Cc1ccc(-n2c(=O)c3c4c(sc3n(Cc3cc(=O)n5ccccc5n3)c2=O)CCC4)cc1C 9.89%, Cc1sc2ncnc(N3CCC(C(=O)Nc4ccc(Br)cc4Br)CC3)c2c1C 10.1%, CCOC(=O)c1cc(-c2ccccc2)n(Cc2cc(CC)no2)n1 2.08%, Cc1ccc(-n2nc3c(c2NC(=O)c2ccco2)CS(=O)(=O)C3)cc1 1.04%, Cc1ccc(S(=O)(=O)Nc2ccncc2)c(C)c1N(C)S(=O)(=O)c1ccc(Cl)cc1 3.66%, CCOC(=O)c1c(C)nc2c(c1-c1cc(OC)ccc1OC)C(=O)c1ccccc1-2 0.88%, CN(C)[C@@H]1CCC[C@@H]1OC(=O)C(c1ccccc1)c1ccccc1 1.33%, COc1ccc(C(=O)NCc2nnc(SCC(=O)Nc3cc(C)on3)o2)cc1OC 0.22%, Cc1ccccc1-c1cc2nc(C)c(C)c(=O)n2[nH]1 2.53%, Cc1cccnc1NC1CCCCC1 0.99%, COc1ccc(NC(=O)COc2ccccc2C(=O)NCC(c2ccccc2)N(C)C)cc1Cl (stereo not drawn) 0.1%
